# Values joined by “and” are separate entries in the source; they are usually repeats but may differ in a detail not shown here. Equal values may be shown once. This is part of a sample that, as a whole, favours compounds with a hit. Of some 83,000 tested, about 20% had one in any assay.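 Percent growth is the endpoint: 0 to 100 indicates growth inhibition (40 means 60% inhibition), 0 means no net growth, and negative values indicate cell death.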 Active and inactive are the calls of the source. How the source made its calls: active means growth percent below 10; inactive means the rest.
# How the values were obtained:
# Assay in all cases: NCI-60 one-dose screen, 48 h (100 = growth as untreated, 0 = no growth, -100 = all killed)
# [1] = tested on: NCI-H23 lung; conditions: 10 µM unless noted
# [2] = tested on: NCI-H226 lung
# [3] = tested on: HOP-62 NSCLC
# [4] = tested on: NCI-H460 lung
# [5] = tested on: HOP-92 NSCLC
# [6] = tested on: NCI-H522 lung; conditions: 10 µM unless noted
# [7] = tested on: A549/ATCC NSCLC
# [8] = tested on: 786-0 renal
# [9] = tested on: COLO 205 colon
# [10] = tested on: NCI-H322M lung
structure (smiles),measurement,setting,value
O=C1OCc2cccc3cccc1c23,growth,[1],101% (inactive)
same,growth,[2]; 10 µM unless noted,91.4% (inactive)
same,growth,[3]; 10 µM unless noted,113% (inactive)
same,growth,[4]; 10 µM unless noted,104% (inactive)
same,growth,[5]; 10 µM unless noted,80.8% (inactive)
same,growth,[6],108% (inactive)
same,growth,[7]; 10 µM unless noted,78.9% (inactive)
same,growth,[8]; 10 µM unless noted,110% (inactive)
same,growth,[9]; 10 µM unless noted,115% (inactive)
CC1OC(OC2C(OC3CCC4(C)C(CCC5(C)C4CC=C4C6CC(C)(C)CCC6(CO)C(O)CC45C)C3(C)C)OC(C(=O)O)C(OC3OC(COC4OC(CO)C(O)C(O)C4O)C(O)C(O)C3O)C2O)C(O)C(O)C1O (centres undefined),growth,[1],-82.1% (active)
same,growth,[2]; 10 µM unless noted,-63.6% (active)
same,growth,[10]; 10 µM unless noted,-96.2% (active)
same,growth,[3]; 10 µM unless noted,-71.6% (active)
same,growth,[4]; 10 µM unless noted,15.4% (inactive)
same,growth,[5]; 10 µM unless noted,-38.7% (active)
same,growth,[6],-64.9% (active)
same,growth,[7]; 10 µM unless noted,-70.1% (active)
same,growth,[8]; 10 µM unless noted,-91.9% (active)
same,growth,[9]; 10 µM unless noted,-86% (active)
CCN(CC)CC(C)(C)C(=O)/C=C/c1ccc(Cl)c(Cl)c1,growth,[1],7.58% (active)
same,growth,[2]; 10 µM unless noted,-15.3% (active)
same,growth,[3]; 10 µM unless noted,46.1% (inactive)
same,growth,[4]; 10 µM unless noted,-9.28% (active)
same,growth,[5]; 10 µM unless noted,-3.59% (active)
same,growth,[6],-48.3% (active)
same,growth,[7]; 10 µM unless noted,33.3% (inactive)
same,growth,[8]; 10 µM unless noted,-60.2% (active)
same,growth,[9]; 10 µM unless noted,-53.4% (active)
COc1ccccc1OC(=O)Oc1ccccc1OC,growth,[1],101% (inactive) and 95.5% (inactive)
same,growth,[2]; 10 µM unless noted,99.7% (inactive) and 106% (inactive)
same,growth,[3]; 10 µM unless noted,120% (inactive) and 100% (inactive)
same,growth,[4]; 10 µM unless noted,108% (inactive) and 104% (inactive)
same,growth,[5]; 10 µM unless noted,108% (inactive) and -0.941% (active)
same,growth,[6],85.3% (inactive) and 92.5% (inactive)
same,growth,[7]; 10 µM unless noted,90.1% (inactive) and 109% (inactive)
same,growth,[8]; 10 µM unless noted,103% (inactive) and 96.6% (inactive)
same,growth,[9]; 10 µM unless noted,123% (inactive) and 104% (inactive)
O=C1C=CC(=O)N1C1c2ccccc2-c2ccccc21,growth,[1],98.1% (inactive)
same,growth,[2]; 10 µM unless noted,95.6% (inactive)
same,growth,[3]; 10 µM unless noted,96.3% (inactive)
same,growth,[4]; 10 µM unless noted,96.5% (inactive)
same,growth,[5]; 10 µM unless noted,67.5% (inactive)
same,growth,[6],29.4% (inactive)
same,growth,[7]; 10 µM unless noted,91.4% (inactive)
same,growth,[8]; 10 µM unless noted,75.2% (inactive)
same,growth,[9]; 10 µM unless noted,20% (inactive)
OC(CNc1ccnc2cc(Cl)ccc12)CNc1ccnc2cc(Cl)ccc12,growth,[1],72% (inactive)
same,growth,[2]; 10 µM unless noted,39.3% (inactive)
same,growth,[3]; 10 µM unless noted,98.7% (inactive)
same,growth,[4]; 10 µM unless noted,63.5% (inactive)
same,growth,[5]; 10 µM unless noted,77.6% (inactive)
same,growth,[6],-3.14% (active)
same,growth,[7]; 10 µM unless noted,95.3% (inactive)
same,growth,[8]; 10 µM unless noted,95.5% (inactive)
same,growth,[9]; 10 µM unless noted,-55.4% (active)
CN(C)C(=O)c1ccc(SC(=S)NCc2ccccc2)cc1,growth,[2]; 10 µM,112% (inactive)
same,growth,[2]; 100 µM,102% (inactive)
same,growth,[3]; 10 µM,107% (inactive)
same,growth,[3]; 100 µM,46.5% (inactive)
same,growth,[4]; 10 µM,105% (inactive)
same,growth,[4]; 100 µM,8.96% (active)
same,growth,[5]; 10 µM unless noted,-10.3% [100 µM] (active)
same,growth,[6],-48.7% [100 µM] (active)
same,growth,[7]; 10 µM,105% (inactive)
same,growth,[7]; 100 µM,34.4% (inactive)
same,growth,[8]; 10 µM,109% (inactive)
same,growth,[8]; 100 µM,-17.6% (active)
same,growth,[9]; 10 µM,101% (inactive)
same,growth,[9]; 100 µM,-11.4% (active)
COc1ccc(-c2cscc2N)cc1,growth,[2]; 10 µM,106% (inactive)
same,growth,[2]; 100 µM,86.6% (inactive)
same,growth,[3]; 10 µM,55.8% (inactive)
same,growth,[3]; 100 µM,57.6% (inactive)
same,growth,[4]; 10 µM,83.5% (inactive)
same,growth,[4]; 100 µM,33.8% (inactive)
same,growth,[5]; 10 µM unless noted,68.7% [100 µM] (inactive)
same,growth,[6],34.8% [100 µM] (inactive)
same,growth,[7]; 10 µM,76.7% (inactive)
same,growth,[7]; 100 µM,46.1% (inactive)
same,growth,[8]; 10 µM,98.6% (inactive)
same,growth,[8]; 100 µM,37.1% (inactive)
same,growth,[9]; 10 µM,78% (inactive)
same,growth,[9]; 100 µM,-68.1% (active)
CN(Cc1cnc2nc(N)nc(N)c2n1)c1ccc(C(=O)NC(CCC(=O)O)C(=O)O)cc1 (centres undefined),growth,[1],23.4% (inactive)
same,growth,[2]; 10 µM unless noted,30.2% (inactive)
same,growth,[3]; 10 µM unless noted,43% (inactive)
same,growth,[4]; 10 µM unless noted,16.4% (inactive)
same,growth,[5]; 10 µM unless noted,37.1% (inactive)
same,growth,[6],29.2% (inactive)
same,growth,[7]; 10 µM unless noted,19.8% (inactive)
same,growth,[8]; 10 µM unless noted,13.7% (inactive)
same,growth,[9]; 10 µM unless noted,58.5% (inactive)
O=C(Nc1c(Cl)cccc1Cl)Oc1cccc2cccnc12,growth,[2]; 10 µM,66.1% (inactive)
same,growth,[2]; 100 µM,13.9% (inactive)
same,growth,[10]; 10 µM,23.7% (inactive)
same,growth,[10]; 100 µM,25% (inactive)
same,growth,[3]; 10 µM,47.5% (inactive)
same,growth,[3]; 100 µM,28.8% (inactive)
same,growth,[4]; 10 µM,27.1% (inactive)
same,growth,[4]; 100 µM,9% (active)
same,growth,[5]; 10 µM,53.2% (inactive)
same,growth,[5]; 100 µM,23.2% (inactive)
same,growth,[6],-4.33% [100 µM] (active)
same,growth,[7]; 10 µM,38% (inactive)
same,growth,[7]; 100 µM,18.2% (inactive)
same,growth,[8]; 10 µM,72% (inactive)
same,growth,[8]; 100 µM,31.3% (inactive)
same,growth,[9]; 10 µM,52.4% (inactive)
same,growth,[9]; 100 µM,92.8% (inactive)

# — PubChem BioAssay (NCI)
